# Experimental data from ChEMBL document CHEMBL3988442, “University of Dundee, Small-Polar-MMV Screening Library” (2021).
# Hit rate of the full screen: of about 48,000 compounds, about 13,000 (27%) showed an effect of 50% or more. The list shows a part of the results.
# Tested on: Wolbachia pipientis
# Assay: Anti-Wolbachia Cell-Based Screen
# Format: functional
# Design: scale not given: in the data most compounds retested in dose-response had high values
# Details: 5 µM
row,SMILES,Percent Effect [%]
1,CC(C)c1nccn1C1CCCN(C(=O)c2ccc3c(c2)COC3)C1 (stereo unspecified),-6.912
2,CN(C)c1nccc(CNC(=O)NCc2ccco2)n1,-7.993
3,CC(C)(C)CC1CCCN1Cc1nc(-c2ccco2)no1 (stereo unspecified),1.615
4,CCC(C)CN1CCC(n2cc(C3CCCC3)nn2)CC1 (stereo unspecified),-13.12
5,CCS(=O)(=O)N1C[C@@H]2COC[C@@H](Cc3nc(C)no3)[C@@H]2C1,1.999
6,CCN(CC1CCCO1)C(=O)CSCC(=O)Nc1ccc(C)cc1 (stereo unspecified),18.9
7,Cc1nc(-c2cn(CCN)nn2)n(-c2ccc3c(c2)CCC3)n1,-87.51
8,O=C(c1cccc(S(=O)(=O)NCCCn2cccn2)c1)N1CCOCC1,-8.398
9,Cc1ccc(CN2CCOCC2)cc1NC(=O)c1ccsc1,-4.906
10,COc1ccc2c(c1)CN(c1nc(C)cc(C)n1)CC2,-6.244
11,Cc1nn(C)c2nc(N(C)CCN(C)C)sc12,-12.15
12,O=C(O)[C@@H]1CN(Cc2cnc(C3CCCCC3)nc2)C[C@H]1C1CC1,0.2506
13,COCCOC1CCN(C(C(=O)O)c2ccc3c(c2)OCO3)CC1 (stereo unspecified),111.3
14,COCCC(=O)N1CCN(CCN(C)C)c2ncccc2C1,4.239
15,Cc1cc2c(cc1C(=O)N1CCC3(CC(=O)NC3=O)C1)OCCO2 (stereo unspecified),-6.886
16,Cc1cc(CN2CCc3nn(C)c(=O)cc3C2)on1,13.66
17,Cc1cc(NC2CCN(CC3CCCO3)CC2)n2nc(C)c(C)c2n1 (stereo unspecified),11.1
18,Cc1cccc(C)c1NC(=O)c1cccc(CN2CCCC2C)c1 (stereo unspecified),11.58
19,CN(C)C(CNC(=O)NCc1cc[nH]n1)c1ccco1 (stereo unspecified),-4.793

row,SMILES,Percent Effect [%]
1,CC(C)(C)c1nc(CN2CCCN(Cc3cccs3)CC2)no1,85.49
2,CCN1CCC(NC(=O)Cc2csc(C(C)(C)C)n2)CC1,4.843
3,Cc1ccnc(N2CCC(=O)N(Cc3ccc(F)cc3)C(C(C)C)C2)n1 (stereo unspecified),-3.35
4,CCc1ncc(C(=O)N2CCOCC2c2c(C)n[nH]c2C)s1 (stereo unspecified),6.424
5,CCc1nnsc1C(=O)NCCC1CN(C(C)C)CCO1 (stereo unspecified),2.098
6,COc1ccnc(CN(C)C(=O)CSc2nnc(N)s2)c1,0.9714
7,O=C(C1=CCCC1)N1C[C@@H]2COC[C@]2(COc2ncccc2F)C1.O=C(O)C(F)(F)F,91.91
8,CN(CC(N)=O)C(=O)c1cn(-c2ccc(Br)cc2)cn1,8.695
9,Cn1cc(CN2CCC(c3cc(CCO)[nH]n3)C2)cn1 (stereo unspecified),135.9
10,CCOCC1CC2(CCN(C(=O)C3CC=CC3)CC2)CO1 (stereo unspecified),-13.65
11,COCC1N(C(=O)c2ccco2)[C@H]2CC[C@]1(O)CC2 (stereo partly specified),106.6
12,CN(C)C(=O)COC[C@]12COC[C@H]1CN(CCc1ccccc1)C2.O=C(O)C(F)(F)F,103
13,CS(=O)(=O)NCC1CCCN(c2ccc(C(F)(F)F)cn2)C1 (stereo unspecified),7.899
14,CN(Cc1ccccc1NCc1ncc[nH]1)C(=O)c1cccs1,4.243
15,Cc1noc(C(C)C)c1C(=O)NCC(c1ccccc1)N(C)C (stereo unspecified),108.3
16,CC1(C)CNC(=O)c2nc(CCN3CCCCC3CO)[nH]c2C1 (stereo unspecified),-22.93
17,Cc1cc(F)c(S(=O)(=O)NCc2ccnc(N(C)C)n2)cc1F,-5.146
18,CC1(C)O[C@@](C)([C@H]2CC3(CCN(c4cnccn4)CC3)CO2)CC[C@@H]1O,106.3
19,Cn1c2c(ccc1=O)CC(NC(=O)c1ccsc1)CC2 (stereo unspecified),116.4

row,SMILES,Percent Effect [%]
1,COc1ccccc1Oc1ncccc1CNC(=O)C(O)C(F)(F)F (stereo unspecified),-1.797
2,CCN(CC)C1COc2c(cc(Br)c(C)c2C)C1=O (stereo unspecified),131.7
3,CN1CCC(c2nnc3n2CCN(S(=O)(=O)c2ccccc2Cl)C3)CC1,149.5
4,CN(C)c1cc(CNC(=O)c2ccc(F)cc2F)ccn1,0.296
5,Cc1nc(CN2CCCC(NCc3c(C)nc4sccn34)C2)no1 (stereo unspecified),-4.535
6,CCc1ccc(C(=O)O)cc1S(=O)(=O)N(C)c1cccc(C#N)c1,-20.44
7,CN(CCO)Cc1nnc(C2CCN(C(=O)c3cc[nH]c3)CC2)n1C,-143.4
8,CCc1c(C(=O)N2CCC(CC(N)=O)CC2)cnn1C(C)(C)C,114.3
9,O=C(O)C(F)(F)F.O=C(O)C(F)(F)F.c1cncc(CN2CCCn3nnc(COCC4CC4)c3C2)c1,-24.42
10,O=C(c1ccnnc1)N1C[C@@H]2CN(c3ncccn3)C[C@@H]2C1,15.26
11,Cc1nccc([C@@H]2C[C@@H]3CCN(S(=O)(=O)C4CC4)C[C@H]3O2)n1,103.3
12,CCNC(=O)N1C[C@@H]2OCC(=O)N(C)[C@@H]2C1,-7.352
13,COc1cc2c(nn1)CCN(Cc1noc(CC(C)C)n1)C2,-12.11
14,Cn1cc(C(C)(O)CNC(=O)c2cc(Br)cn2C)cn1 (stereo unspecified),0.5421
15,CC(C)CNc1nc2c(cc1C(=O)NCC1CC1)CCNCC2,3.893
16,CNc1nc2c(c(C(=O)N3CCCC3)n1)CN(Cc1ccco1)CC2,133.6
17,Cc1nc2c(C(=O)O)cccc2n1-c1ccc(C(=O)N2CCCC2)o1,-15.07
18,CN(C)Cc1cn2c(n1)CN(CC1CCCC1)CC2.O=C(O)C(F)(F)F.O=C(O)C(F)(F)F,-16.91
